Whole data set: some 68,000 sequences, median “fluorescence intensity (a.u.)” near 9,100, cut for the highest 2% near 16,000. The sample holds the highest values, similar sequences and a random draw of the others, so the mix is not that of the screen.
The sequences below were run against OsWRKY34 (Oryza sativa, UniProt Q0JBA9 1-250) (assay: protein-binding microarray (RPBM); PBS, 2% BSA, 51.3 ng/ul salmon testes DNA, 50 uM zinc acetate, 200 nM TF, 25 C, 1 h; high values mean tight binding). Conditions: protein: recombinant; tags: N-terminal polyhistidine and DsRed monomer fusion (pET32a); label: CyDye5-dUTP incorporated in the synthesized complementary strand; 3' TTTTT single-stranded linker to array surface; dsDNA, one strand shown.
Outline: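 A custom Agilent array was converted to double-stranded form by primer extension with Cy5-dUTP and blocked with 2% BSA. Protein at 200 nM in PBS with 2% BSA, salmon testes DNA and 50 µM zinc acetate was applied for 1 h at 25 °C, followed by washing. The proteins were polyhistidine–DsRed N-terminal fusions of transcription factors, expressed in E. coli BL21-CodonPlus and Ni–NTA-purified. The binding signal is per-feature fluorescence intensity (arbitrary units) from an Axon 4000B scanner.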

OsWRKY34, sequence (Q0JBA9 entry or part of it): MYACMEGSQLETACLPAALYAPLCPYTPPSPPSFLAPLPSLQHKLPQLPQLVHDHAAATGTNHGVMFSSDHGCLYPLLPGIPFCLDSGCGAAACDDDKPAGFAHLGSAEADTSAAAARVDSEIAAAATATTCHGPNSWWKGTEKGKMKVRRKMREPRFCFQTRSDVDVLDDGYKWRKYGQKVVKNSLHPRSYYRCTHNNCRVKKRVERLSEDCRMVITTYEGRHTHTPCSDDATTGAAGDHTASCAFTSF

Sequence | binding signal
CGCAGAACACGTTTCCCAAATCTTGTACTACTACGTACTACGGAGTCACCTAGTGCAG | 9170 fluorescence intensity (a.u.)
AGGAAATGTCTCATCAAATACTAGATTGGTTTTTTTTTACCGGAGTCACCTAGTGCAG | 8960 fluorescence intensity (a.u.)
AGAGCTTGTGTGGTGGTGGGGCATCAGTGTGTCAGTTGTGCGGAGTCACCTAGTGCAG | 17100 fluorescence intensity (a.u.)
TCGCCATCGATCGATCGTCTCAACCTCAACCACATTATTGCGGAGTCACCTAGTGCAG | 8550 fluorescence intensity (a.u.)
CATGATCGCTGTGCACCTTCTGAATCATCTCTTCAATGGCCGGAGTCACCTAGTGCAG | 9780 fluorescence intensity (a.u.)
AAGTGTTTTCGTTTTTTTTTCATTCGCTATTATTTTCTTTCGGAGTCACCTAGTGCAG | 9660 fluorescence intensity (a.u.)
ATTTGATTTATTGTTAAATATACTTTCATGTACACATATACGGAGTCACCTAGTGCAG | 8240 fluorescence intensity (a.u.)
ACCGTCTCATCTTCTTCTTCCTCCTCCTCTGATCTTCTCCCGGAGTCACCTAGTGCAG | 8220 fluorescence intensity (a.u.)
TTTTCTCATATGTTTGACCATTCGTCTTATTCAAAAAATTCGGAGTCACCTAGTGCAG | 9000 fluorescence intensity (a.u.)
TTTTTCTTTTTATTGTCTTGTTCTCGTGCGTGTTGAAAAACGGAGTCACCTAGTGCAG | 20300 fluorescence intensity (a.u.)
CTTCCTCCGTTTCACAATGTAAGTCGTTCTAGCATTTTTCCGGAGTCACCTAGTGCAG | 8110 fluorescence intensity (a.u.)
GGCGCTTCTAGGGTTTGGTGGGGTTCGGGCGGGCGCGCCGCGGAGTCACCTAGTGCAG | 15600 fluorescence intensity (a.u.)
CCCTCCGTTTCAAAATGTTTGATACCGTTGACTTTTTAGCCGGAGTCACCTAGTGCAG | 21200 fluorescence intensity (a.u.)
TGGATTTATTTATTCTTGTTCTTTTTCTCGAAAATTTCCACGGAGTCACCTAGTGCAG | 8640 fluorescence intensity (a.u.)
AAATATTTGACGCCGTTGACTTTTTTAAATATGTTTAACCCGGAGTCACCTAGTGCAG | 27200 fluorescence intensity (a.u.)
TCCTCGCGACCTTAATTTACTCCTCCAATGGCCGCCGCTGCGGAGTCACCTAGTGCAG | 8600 fluorescence intensity (a.u.)
TTTCTGAGAGGCATAGTTCATGTTTCCCCATATATACTTCCGGAGTCACCTAGTGCAG | 8830 fluorescence intensity (a.u.)
GAGAGTAAGGATCAGGAGGAGGTGGAGGAGGAGGAGGATGCGGAGTCACCTAGTGCAG | 8300 fluorescence intensity (a.u.)
TATATATATATATATATATATATTCACAAATTATTTTTCACGGAGTCACCTAGTGCAG | 23500 fluorescence intensity (a.u.)
AGTTTTTTTTTCAGCTTTTTGGTTTCTTTTGCTGTTGTTTCGGAGTCACCTAGTGCAG | 10300 fluorescence intensity (a.u.)
TCTACGGGTATCCCGCGTCGACAATATTCCCATGCATTTACGGAGTCACCTAGTGCAG | 10900 fluorescence intensity (a.u.)
GATCTCTCTCTCATCAGGACCCCGGCCTTAAGTTGTTTCTCGGAGTCACCTAGTGCAG | 9120 fluorescence intensity (a.u.)
GAGAGGAGGTGGTGGGAAGTGGCGGCTAGGGTTTGGGTGGCGGAGTCACCTAGTGCAG | 11300 fluorescence intensity (a.u.)
CTCCTCGGGCTAAAAGTGGTAATACGCGTTTCTCAAGCTTCGGAGTCACCTAGTGCAG | 9930 fluorescence intensity (a.u.)
CCTCATTTGCTTCTTCTTCTTCTTCCTCCTCTTTGTTTCACGGAGTCACCTAGTGCAG | 9120 fluorescence intensity (a.u.)
CTGCTGCAGTTGAGCTGTACTGTTTTGGTGGGTTGGTTTTCGGAGTCACCTAGTGCAG | 13900 fluorescence intensity (a.u.)
CCTGTTGCTGCTCTGTGCCTCTGCTCTGCTCCTTGACTTCCGGAGTCACCTAGTGCAG | 11300 fluorescence intensity (a.u.)

Sequence | binding signal
GTGGTGTAGTGGGAGCGGCCGAGATGGGGCGTCGACGGGGCGGAGTCACCTAGTGCAG | 8770 fluorescence intensity (a.u.)
GCTCTCTTTCCGCTTCTACCCTCGTCACGTCCACGAAATCCGGAGTCACCTAGTGCAG | 14900 fluorescence intensity (a.u.)
TTTCTTGTTTTCTTCTCATTCTTCTTTTTTTTCTTTCTTCCGGAGTCACCTAGTGCAG | 14700 fluorescence intensity (a.u.)
TTTGTGGGTGATGGTGGGTGGGAGTGGGATAGGGCGGCCCCGGAGTCACCTAGTGCAG | 17000 fluorescence intensity (a.u.)
TATATATATATATATATATATATATAGAAATTAAGTCAAACGGAGTCACCTAGTGCAG | 8940 fluorescence intensity (a.u.)
CGAGTGACGAGGTCTTGGGTTGGGGTAGGGGTGGGATGAGCGGAGTCACCTAGTGCAG | 19900 fluorescence intensity (a.u.)
CTATTTTGGCCACTCGGGAGATGGTGTTGTTTCTGAATTTCGGAGTCACCTAGTGCAG | 8180 fluorescence intensity (a.u.)
TGTGTGTATGCGTTTATAGGAGTAACTGTGTGTGCGTTTACGGAGTCACCTAGTGCAG | 8150 fluorescence intensity (a.u.)
TTCGTCTCCGTTTCGTCTTCTTCTTCTTCTTCTTCTTCGGCGGAGTCACCTAGTGCAG | 8790 fluorescence intensity (a.u.)
AATCTCGTTCCTTGCTGTTGTGACTAGTATCGTTGCCTACCGGAGTCACCTAGTGCAG | 10500 fluorescence intensity (a.u.)
CACCGTTGATTTTTTAGCACATGTTTGACCGTTCGTCTTACGGAGTCACCTAGTGCAG | 12900 fluorescence intensity (a.u.)
TCGTTACATGTTCTTTCATTCTCGTATTGCATTATCTGCTCGGAGTCACCTAGTGCAG | 9260 fluorescence intensity (a.u.)
TGTGGATGATGGTATTTTTTTTCCTTTTTCCTAGTTACGACGGAGTCACCTAGTGCAG | 9100 fluorescence intensity (a.u.)
CTCCCTCCGTTTCTAAATATTTGATACCGTTGACTTTTTACGGAGTCACCTAGTGCAG | 22300 fluorescence intensity (a.u.)
GGGGAGGTGGAGATGAGATGAGGCGGCGGGGTGGCGGTGGCGGAGTCACCTAGTGCAG | 13700 fluorescence intensity (a.u.)
TGGGATGTATTTGAGTTGTGATGCATTTCTTTTAGGATTTCGGAGTCACCTAGTGCAG | 8310 fluorescence intensity (a.u.)
ATTTGTTTGTTTTTTTAATAAATGATGTTGTTGACTTTTACGGAGTCACCTAGTGCAG | 9030 fluorescence intensity (a.u.)
TCCTTTTGCTTTCTTTCTTTTGTGTTTTTCAAATTTCTACCGGAGTCACCTAGTGCAG | 9810 fluorescence intensity (a.u.)
TTCCTGTGTTTTGCAATCCGCTGTTTTACACTTACATTCCCGGAGTCACCTAGTGCAG | 17300 fluorescence intensity (a.u.)
TTCATATCTGCTTTTTCCTATATATGTGTGTGTGACTGCACGGAGTCACCTAGTGCAG | 9710 fluorescence intensity (a.u.)
TTGGTTGGTTGGTTTGGTGGGCGGCGGTGCCGGAGGAAGACGGAGTCACCTAGTGCAG | 21900 fluorescence intensity (a.u.)
CCAAGGGTGGGGCCTCTCGTCGTCTCGTCTCCTCTCGTCTCGGAGTCACCTAGTGCAG | 20400 fluorescence intensity (a.u.)
GCCTCGTTTCCATCTCCGCCGCGCTCGCCGCGTTCACACTCGGAGTCACCTAGTGCAG | 11400 fluorescence intensity (a.u.)
ATCTCCCATGTGTGCATGCATCTTTTTTTGTTGTTTGCTGCGGAGTCACCTAGTGCAG | 11200 fluorescence intensity (a.u.)
TCCCTAAATGTTTAACGTCGTTGACTTTTTAAAATATGTTCGGAGTCACCTAGTGCAG | 21000 fluorescence intensity (a.u.)
TTTGGTCAAACTTAAAAAAGTTTGACTACAACTAAATTCACGGAGTCACCTAGTGCAG | 8740 fluorescence intensity (a.u.)
GGTTTGCCGTCGTCGGCGTCGGCCGCTGCCTCGCGCGCGCCGGAGTCACCTAGTGCAG | 9230 fluorescence intensity (a.u.)
